Most compounds without a hit are left out; they make up all but 0.92% or so of the library.
MEP2 TOR yeast: modulators of TOR pathway MEP2-GFP in S. cerevisiae. S. cerevisiae MEP2-GFP strain, flow cytometry GFP, 3 h; 100% = DMSO control level. GFP response vs DMSO, % at 10 µM. actives 0.51% (n = 330,000). AID 2016;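 active = GFP response versus DMSO above a set limit, roughly screen mean plus 3 SD, cut at about 180% in these data; inconclusive = fewer than 70 cells counted for a yeast strain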;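 also: median GFP fluorescence of the barcode-gated MEP2-GFP cells per well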
LAP4 TOR yeast: modulators of TOR pathway LAP4-GFP in S. cerevisiae | S. cerevisiae LAP4-GFP multiplex, flow cytometry GFP, 3 h; median GFP as percent of DMSO wells | actives 0.34% (n = 320,000) | AID 2023 | GFP response vs DMSO, % at 10 µM;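 active = GFP response vs DMSO above a set limit, about the screen mean plus 3 SD, cut at about 150% in these data; inconclusive = under 70 cell events counted for the yeast strain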
RPL19A TOR yeast: alters RPL19A-GFP fluorescence in TOR pathway yeast screen | S. cerevisiae RPL19A-GFP strain, flow cytometry, 3 h; hits give low values | percent response vs DMSO, % at 10 µM | actives 0.3% (n = 330,000) | AID 2025;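 active = percent response vs DMSO below 50%; inconclusive = fewer than 70 events counted for the yeast strain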;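 also: median channel GFP fluorescence of the barcoded RPL19A-GFP strain; lower means less RPL19A-GFP as with rapamycin TOR inhibition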
CIT2-GFP yeast: modulators of TOR pathway CIT2-GFP in S. cerevisiae; S. cerevisiae CIT2-GFP strain, flow cytometry, 3 h; 100 means same as DMSO wells; GFP response vs DMSO, % at 10 µM; actives 0.065% (n = 320,000); AID 2029;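 active = GFP response relative to DMSO above a set limit, near the screen mean plus 3 SD, cut at about 150% in these data; inconclusive = Fewer than 70 cells measured for a yeast strain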;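 also: ratio of well median GFP fluorescence to mean of DMSO wells on the plate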
AGP1 TOR yeast: modulators of TOR pathway AGP1-GFP in S. cerevisiae. S. cerevisiae AGP1-GFP multiplex flow cytometry, 3 h; GFP as percent of DMSO wells. GFP response vs DMSO, % at 10 µM. actives 0.02% (n = 320,000). AID 2066;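 active = GFP response relative to DMSO above a set limit, near screen average plus 3 SD, cut at about 150% in these data; inconclusive = fewer than 70 cells counted for the yeast strain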;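 also: median GFP channel fluorescence of the gated AGP1 strain per well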
A number is an active result; - = inactive; ? = inconclusive; . = no result shown; + = active, no number; [ ] = another dose, or the depositor's remark.

SMILES | MEP2 TOR yeast | LAP4 TOR yeast | RPL19A TOR yeast | CIT2-GFP yeast | AGP1 TOR yeast
COc1ccccc1C(=O)OCCNC(=O)Cn1cnc2c1c(=O)n(C)c(=O)n2C | - | - | - | - | -
O=C(CNC(=O)c1ccncc1)N/N=C/c1cccc([N+](=O)[O-])c1 | - | - | - | 170 | -
CCN(CC)CC(=O)Nc1ccc([N+](=O)[O-])cc1 | - | - | - | - | -
Cc1cc(C)nc(S/C=C/C(=O)c2ccccc2F)n1 | - | 182 | - | - | -
FC(F)(F)c1cc(-c2cccs2)nc2cc(-c3cccs3)nn12 | 178.9 | - | - | - | -
COc1cc(C2OC(=O)C3C(c4ccc(OC(C)=O)c(OC)c4)OC(=O)C23)ccc1OC(C)=O (stereo unspecified) | - | - | - | - | -
CC(C)[C@H](NS(=O)(=O)c1cccc(Cl)c1)C(=O)OCC(=O)NC(=O)CN1CCCC1=O | - | - | - | - | -
O=C(NC1=NCCS1)c1cccc(Br)c1 | 185.4[may fluoresce violet] | - | - | ? | -
Cc1cccc(C(=O)NNC(=O)Nc2ccccc2)c1 | - | - | - | - | -
O=C(CCC(F)(F)F)N1CCC(CO)(CCc2ccccc2)CC1 | - | - | - | - | 152
CCN(CCCNC(=O)C1CCN(C(=O)c2cc3sccc3n2C)CC1)Cc1ccccc1 | 283.4[may fluoresce violet] | - | 44.3[may fluoresce violet] | ? | ?
O=C(O)c1c[nH]c2ccc(S(=O)(=O)N3CCOCC3)cc12 | 252[may fluoresce violet] | - | 15[may fluoresce violet] | ? | ?
CC(=O)NCCc1nc2cc(NC(=O)c3ccccc3Cl)ccc2n1C | - | - | - | - | -
CSc1ccccc1C(=O)Nc1ncn[nH]1 | - | - | - | - | -
COc1cc(/C=N/n2cnnc2)ccc1OCCOc1ccccc1 | 261.8[may fluoresce violet] | - | . | ? | -
O=C(CCN1C(=O)S/C(=C/c2ccccc2)C1=O)Nc1ccc(O)c(C(=O)O)c1 | - | - | 17[may fluoresce violet] | ? | ?
O=P(Cc1ccccc1O)(c1ccccc1)c1ccccc1 | 208[may fluoresce violet] | - | - | ? | ?
CCOc1ccccc1N(CC(=O)Nc1cccnc1)S(C)(=O)=O | 552.5[may fluoresce violet] | - | 40.3[may fluoresce violet] | ? | .
COc1ccc(/C=C/C(=O)NC(=S)N2CCN(c3ccccn3)CC2)cc1 | - | - | - | - | -
O=C(CCCCCNC(=O)N1CCn2c1nc1ccccc12)NCCc1ccccc1 | - | - | - | - | -
CCOC(=O)c1c(S(=O)(=O)N2CCN(c3ccc(C(C)=O)cc3)CC2)c(C)n(C)c1C | - | - | - | - | -
O=C1CNC(=S)N1Cc1ccc(F)cc1 | 359[may fluoresce violet] | - | 45[may fluoresce violet] | ? | ?
O=C(NCc1ccc(F)cc1)C(c1ccco1)N(C(=O)c1csnn1)C1CC1 (stereo unspecified) | 219[may fluoresce violet] | - | 34[may fluoresce violet] | ? | ?
CC(C)CC(O)(c1ccccc1)C(CN1CCOCC1)c1ccccc1 (stereo unspecified) | 378.2[may fluoresce violet] | - | 22.4[may fluoresce violet] | ? | ?
CCOC(=O)c1cc2c(=O)n3ccccc3nc2n(CCOC)c1=NC(=O)C(C)(C)C | 330.6 | - | - | - | -
SMILES | MEP2 TOR yeast | LAP4 TOR yeast | RPL19A TOR yeast | CIT2-GFP yeast | AGP1 TOR yeast
O=C(CNC(=O)c1ccc(S(=O)(=O)N2CCCC2)cc1)N/N=C/c1ccco1 | - | - | - | - | -
O=C(CCS(=O)(=O)c1ccc2c(c1)NC(=O)CS2)NCCc1ccc(Cl)cc1 | - | - | - | - | -
Clc1ccc(OCCn2cnc(Cl)c2Cl)cc1 | - | - | - | - | -
Cc1cc(C)n2nc(CNS(=O)(=O)c3ccc([N+](=O)[O-])cc3)nc2n1 | - | - | 28.7[may fluoresce violet] | ? | ?
COc1cccc(C(=O)N/N=C(\CC(C)C)c2ccccc2)c1 | 183.1 | - | - | - | -
COc1ccc(S(=O)(=O)NCCNC(=O)N2CCOCC2)cc1 | - | - | - | 173[may fluoresce green] | -
CC1(C)CCC[C@@]2(C)CC=C(C(=O)O)[C@@H]3C[C@]312 | 480[may fluoresce violet] | - | 15[may fluoresce violet] | ? | ?
Cc1cc(OCC(=O)NC(C)c2ccccc2)ccc1[N+](=O)[O-] (stereo unspecified) | - | - | - | - | -
Cc1cc(N2CCOCC2)ccc1/C=C1/SC(=O)NC1=O | - | - | - | - | -
N#Cc1ccc(OCC(=O)NNC(=S)NC(=O)C2CC2)cc1 | - | - | - | - | -
O=Cc1cn(-c2ccccc2)nc1-c1ccccc1 | - | - | - | - | -
CC(=O)c1ccc2noc(-c3ccc(F)cc3)c2c1 | - | - | - | - | -
Nc1c(C(=O)Nc2nc3ccccc3s2)sc2nc(-c3cccs3)ccc12 | - | - | - | - | -
Cc1ccc(C(=O)NCC(=O)OC(C)C(=O)Nc2ccc(N3CCOCC3)cc2)s1 (stereo unspecified) | - | - | - | - | -
Cc1ccc(N/N=C/c2c(O)cc(C)oc2=O)cc1 | - | - | - | - | -
Cc1cccc(NC(=O)CCSc2nnc(Cc3ccccc3)o2)c1 | - | - | - | - | -
CCCCCNc1nc(-c2ccccc2)cs1 | 238[may fluoresce violet] | - | - | ? | .
CCSc1nnc(CNC(=O)C23CC4CC(CC(C4)C2)C3)n1C1CCCCC1 | - | - | - | - | -
CCC(Oc1ccccc1)C(=O)Nc1ccc(S(=O)(=O)Nc2ncccn2)cc1 (stereo unspecified) | 236.1[may fluoresce violet] | - | - | ? | -
COCCOCC(O)CN1CCN(c2ccccc2)CC1 (stereo unspecified) | - | - | 42[may fluoresce violet] | - | -
Cc1noc(C)c1CSCC(=O)Oc1ccc(N(C)S(=O)(=O)c2ccc(Cl)cc2)cc1 | - | - | - | - | -
CCn1cc(C(=O)NCCCOC(C)C)c(=O)c2cc(S(=O)(=O)N3CCOCC3)ccc21 | - | - | - | - | -
CCN(c1ccccc1)S(=O)(=O)c1ccc(OC)c(NC(=O)c2cccs2)c1 | - | - | - | - | -
Cn1c(=O)c2c(ncn2CC(=O)Nc2nc(-c3ccccc3Cl)cs2)n(C)c1=O | 210[may fluoresce violet] | - | 13[may fluoresce violet] | ? | ?
O=C1NC(=S)N/C1=C\c1ccccc1OCc1ccc(C(=O)O)cc1 | - | - | - | - | -
SMILES | MEP2 TOR yeast | LAP4 TOR yeast | RPL19A TOR yeast | CIT2-GFP yeast | AGP1 TOR yeast
CCC(c1nnnn1Cc1ccccc1)N(Cc1ccco1)Cc1cc2cc(OC)ccc2[nH]c1=O (stereo unspecified) | 180[may fluoresce violet] | - | - | ? | .
O=C1NN(c2ccccc2)C(=O)/C1=C/c1ccc(Sc2cccc3ccccc23)o1 | - | - | - | - | -
COc1cc(OC)nc(Oc2cc(/C=N/O)ccc2OC)n1 | - | - | - | - | -
CCc1c(O)nc(SCC(=O)NCc2ccco2)[nH]c1=O | 678[may fluoresce violet] | 204[may fluoresce violet] | 39[may fluoresce violet] | ? | -
O=C(COc1ccc([N+](=O)[O-])cc1)Nc1ccc2c(c1)nc1n2CCOC1 | 203.4[may fluoresce violet] | - | 10.8[may fluoresce violet] | ? | ?
O=c1cnnc(SCc2ccc([N+](=O)[O-])cc2)[nH]1 | - | - | - | 173.7 | -
O=C(CCNS(=O)(=O)c1ccc(Cl)cc1)NCc1cccnc1 | 252.3[may fluoresce violet] | - | 29.1[may fluoresce violet] | ? | ?

From PubChem BioAssay
